Laboratory results published in PubChem BioAssay (EPA / NIEHS).
Active and inactive are the calls of the source. Rule for the calls: active = hit-call score of the fitted dose curve at least 0.9, where 1 is the maximum; inactive = score below 0.9.

How the values were obtained:
Details in all cases: mRNA level, 48 h; actives raise or lower the signal
[1] = read-out: NAD(P)H dehydrogenase [quinone] 1 (NQO1), NQO1 (gene 1728); assay: LTEA_HepaRG_NQO1: Life Technologies and Expression Analysis (LTEA) Assay for NAD(P)H dehydrogenase [quinone] 1 (NQO1) using HepaRG (AID 2283526)
In short: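 qRT-PCR read-out (Fluidigm TaqMan), normalized to three housekeeping genes, after 48 h chemical exposure of HepaRG cells. Concentrations: eight points, top 100 uM, half-log steps, 0.5% DMSO vehicle. Gain or loss of signal fitted relative to DMSO.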

[2] = read-out: Nuclear factor erythroid 2-related factor 2 (Homo sapiens) (UniProt Q16236); assay: LTEA_HepaRG_NFE2L2: Life Technologies and Expression Analysis (LTEA) Assay for Nuclear factor erythroid 2-related factor 2 (NFE2L2) Transcription Factor using HepaRG (AID 2283527)
In short: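 NFE2L2 transcript level was read by qRT-PCR (housekeeping ACTB/GAPDH/POLR2A normalisation) after 48 h chemical treatment of HepaRG in serum-free induction medium. Duplicate 8-point half-log curves, top 100 uM, 0.5% DMSO vehicle; up- or down-regulation fitted against vehicle.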

[3] = read-out: succinate dehydrogenase complex iron sulfur subunit B (SDHB), SDHB (gene 6390); assay: LTEA_HepaRG_SDHB: Life Technologies and Expression Analysis (LTEA) Assay for succinate dehydrogenase complex iron sulfur subunit B (SDHB) using HepaRG (AID 2283528)
In short: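 HepaRG, 48 h exposure, 8-pt half-log series from 100 uM in 0.5% DMSO, duplicates. Readout: SDHB mRNA by Fluidigm qRT-PCR vs housekeeping genes; bidirectional fit relative to DMSO.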

[4] = read-out: Signal transducer and activator of transcription 3 (Homo sapiens) (UniProt P40763); assay: LTEA_HepaRG_STAT3: Life Technologies and Expression Analysis (LTEA) Assay for Signal transducer and activator of transcription (STAT3) using HepaRG (AID 2283529)
In short: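 STAT3 transcript quantified by qRT-PCR against three housekeeping genes (ACTB, GAPDH, POLR2A), fitted both directions relative to DMSO. HepaRG cultures exposed 48 h to eight half-log concentrations, top 100 uM, 0.5% DMSO, serum-free induction medium.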

[5] = read-out: solute carrier (SLCO1B1), SLCO1B1 (gene 10599); assay: LTEA_HepaRG_SLCO1B1: Life Technologies and Expression Analysis (LTEA) Assay for solute carrier (SLCO1B1) using HepaRG (AID 2283530)
In short: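 Human HepaRG cultures treated for 48 h with an eight-concentration half-log series topping at 100 uM; SLCO1B1 measured by qRT-PCR and fitted bidirectionally relative to DMSO.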

[6] = read-out: sulfotransferase 2A1 (SULT2A1), SULT2A1 (gene 6822); assay: LTEA_HepaRG_SULT2A1: Life Technologies and Expression Analysis (LTEA) Assay for sulfotransferase 2A1 (SULT2A1) using HepaRG (AID 2283531)
In short: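 Gene-expression endpoint in a human liver cell line: SULT2A1 mRNA change after 48 h chemical treatment, curves fitted in both directions relative to 0.5% DMSO vehicle. Concentrations spanned eight half-log steps from 100 uM.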

[7] = read-out: Transforming Growth Factor (TGFA), TGFA (gene 7039); assay: LTEA_HepaRG_TGFA: Life Technologies and Expression Analysis (LTEA) Assay for Transforming Growth Factor (TGFA) using HepaRG (AID 2283532)
In short: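 TGFA transcript quantified by qRT-PCR (Fluidigm arrays) against three housekeeping genes, after 48 hours chemical treatment of HepaRG cells. Top concentration 100 uM with half-log dilutions, 8 points, duplicates, 0.5% DMSO.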

[8] = read-out: Transforming Growth Factor (TGFB1), TGFB1 (gene 7040); assay: LTEA_HepaRG_TGFB1: Life Technologies and Expression Analysis (LTEA) Assay for Transforming Growth Factor (TGFB1) Transporter using HepaRG (AID 2283533)
In short: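 Eight-point concentration-response (max 100 uM, half-log) in HepaRG under serum-free induction conditions, 48 h. TGFB1 mRNA by qRT-PCR, housekeeping-normalized.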

[9] = read-out: TIMP1, TIMP1 (gene 7076); assay: LTEA_HepaRG_TIMP1: Life Technologies and Expression Analysis (LTEA) Assay for TIMP1 using HepaRG (AID 2283534)
In short: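 TIMP1 induction or repression in HepaRG cells after 48 h chemical exposure (eight concentrations, highest 100 uM), assessed by normalized qRT-PCR with bidirectional fitting to DMSO controls.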

[10] = read-out: Tumor necrosis factor receptor 1 (TNFRSF1A), TNFRSF1A (gene 7132); assay: LTEA_HepaRG_TNFRSF1A: Life Technologies and Expression Analysis (LTEA) Assay for Tumor necrosis factor receptor 1 (TNFRSF1A) using HepaRG (AID 2283535)
In short: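 Assay uses 48 h chemical treatment of differentiated HepaRG monolayers, tested in duplicate at eight concentrations from 100 uM downward in 0.5% DMSO. mRNA is normalized to ACTB, GAPDH and POLR2A, with induction or suppression fitted relative to vehicle.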

Measured: AC50

Nuclear factor erythroid 2-related factor 2 (Homo sapiens), sequence (Q16236 whole entry, looked up): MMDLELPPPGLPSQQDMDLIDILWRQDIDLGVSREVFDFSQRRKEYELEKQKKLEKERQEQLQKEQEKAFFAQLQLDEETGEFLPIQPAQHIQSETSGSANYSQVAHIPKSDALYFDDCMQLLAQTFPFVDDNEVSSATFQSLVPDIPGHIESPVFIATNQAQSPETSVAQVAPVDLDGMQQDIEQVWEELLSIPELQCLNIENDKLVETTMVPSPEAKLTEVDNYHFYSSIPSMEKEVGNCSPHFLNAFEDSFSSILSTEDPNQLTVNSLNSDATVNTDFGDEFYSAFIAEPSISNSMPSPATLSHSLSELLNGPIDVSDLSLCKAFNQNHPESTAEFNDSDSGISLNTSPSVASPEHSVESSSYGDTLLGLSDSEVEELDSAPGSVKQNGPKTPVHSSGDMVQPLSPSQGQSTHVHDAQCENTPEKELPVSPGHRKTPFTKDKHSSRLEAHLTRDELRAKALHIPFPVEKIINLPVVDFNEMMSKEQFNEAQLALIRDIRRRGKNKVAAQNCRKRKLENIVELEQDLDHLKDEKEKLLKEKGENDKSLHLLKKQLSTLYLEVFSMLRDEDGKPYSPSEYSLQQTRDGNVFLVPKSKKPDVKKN
Signal transducer and activator of transcription 3 (Homo sapiens), sequence (P40763 whole entry, looked up): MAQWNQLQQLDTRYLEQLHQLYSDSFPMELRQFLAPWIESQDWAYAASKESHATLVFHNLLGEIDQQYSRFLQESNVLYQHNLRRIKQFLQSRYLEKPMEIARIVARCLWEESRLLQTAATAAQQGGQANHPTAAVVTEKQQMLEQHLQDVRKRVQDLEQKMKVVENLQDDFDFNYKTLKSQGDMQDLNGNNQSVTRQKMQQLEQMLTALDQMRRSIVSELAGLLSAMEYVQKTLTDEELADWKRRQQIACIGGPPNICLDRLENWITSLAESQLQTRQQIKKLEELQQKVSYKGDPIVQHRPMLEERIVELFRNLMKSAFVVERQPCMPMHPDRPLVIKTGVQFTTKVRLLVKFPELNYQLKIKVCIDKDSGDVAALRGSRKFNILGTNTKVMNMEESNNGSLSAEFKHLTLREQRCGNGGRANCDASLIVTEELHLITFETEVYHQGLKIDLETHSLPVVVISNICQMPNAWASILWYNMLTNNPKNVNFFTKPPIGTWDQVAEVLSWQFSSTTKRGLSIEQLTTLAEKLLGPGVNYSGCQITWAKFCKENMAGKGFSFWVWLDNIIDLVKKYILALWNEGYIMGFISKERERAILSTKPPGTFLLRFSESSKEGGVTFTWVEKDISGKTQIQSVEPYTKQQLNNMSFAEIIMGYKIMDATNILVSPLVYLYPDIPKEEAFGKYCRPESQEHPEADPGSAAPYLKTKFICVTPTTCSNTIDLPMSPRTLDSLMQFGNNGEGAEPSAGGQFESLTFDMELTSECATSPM

CCN(CC)C(=O)c1cccc(C)c1
active: [4] 4.39 µM
inactive: all other assays above

c1ccc2[nH]c(-c3cscn3)nc2c1
active: [2] 50 µM
not listed: [8]
inactive: all other assays above

O=C(c1ccccc1)C1CCCCC1
inactive: all assays above

CCNc1nc(N)nc(Cl)n1
inactive: all assays above

COc1c(Cl)ccc(Cl)c1C(=O)O
inactive: all assays above

CC(=O)[C@H]1CC[C@H]2[C@@H]3CCC4=CC(=O)CC[C@]4(C)[C@H]3CC[C@]12C
inactive: [2]
active: [1] 62.1 µM | [3] 88.6 µM | [4] 63.1 µM | [5] 75.2 µM | [6] 38.5 µM | [7] 33.1 µM | [8] 91.8 µM | [9] 22.2 µM | [10] 90.6 µM

O=C(Nc1ccc([N+](=O)[O-])cc1Cl)c1cc(Cl)ccc1O
inactive: [2]
active: [1] 13.4 µM | [3] 2.68 µM | [4] 2.9 µM | [5] 3.28 µM | [6] 5.12 µM | [7] 1.93 µM | [8] 3.95 µM | [9] 3.18 µM | [10] 10.1 µM

CC(C)(C)[C@@H](O)[C@@H](Cc1ccc(Cl)cc1)n1cncn1
not listed: [5]
inactive: all other assays above

CCC(C)OC(=O)N1CCCCC1CCO (stereo not drawn)
inactive: all assays above

COC(=O)CSc1cc(N=c2sc(=O)n3n2CCCC3)c(F)cc1Cl
inactive: all assays above

CCSC(=O)N(CC(C)C)CC(C)C
inactive: all assays above

CCOC(=O)C(C)Oc1ccc(Oc2nc3ccc(Cl)cc3o2)cc1 (stereo not drawn)
inactive: all assays above

CCCOC(=O)c1ccc(C(=O)OCCC)nc1
inactive: all assays above

C[C@]12CC[C@@H]3c4ccc(O)cc4C[C@@H](CCCCCCCCCS(=O)CCCC(F)(F)C(F)(F)F)[C@H]3[C@@H]1CC[C@@H]2O (stereo partly drawn)
active: [1] 0.0555 µM | [3] 11.6 µM | [5] 25 µM | [6] 24.9 µM | [7] 0.0998 µM | [8] 0.121 µM | [10] 0.0802 µM
inactive: [2] | [4] | [9]
